# PubChem BioAssay (NCI)
# Several values for one entry are separate records, joined by “and”; a condition that tells them apart may be missing. Equal values may be shown once. The panel holds about 79,000 compounds, 15% with a hit somewhere; the sample as a whole holds those more often. A number with no mark means an inactive call. Activity calls are given as the source filed them. No stated cut-off is given here; in the data, active means growth inhibition above about 70%; inactive means the rest.
# Experiment: NCI Yeast Anticancer Drug Screen. Data for the rad50 strain (AID 155);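 further: 0% = growth of vehicle-only cultures of the same strain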
# Conditions: S. cerevisiae rad50 strain growth inhibition, hits give high values
# Method: Growth inhibition of yeast strains with defined genetic alterations is measured as a screen for potential anti-cancer activity. Selected strains with alterations in DNA damage repair or cell cycle control were exposed to compounds and growth inhibition was measured relative to vehicle treated controls. The strain used in this assay is rad50
# [1] = at 5.0 µM (retest, dose inferred, filed as 0.5)
# [2] = at 50.0 µM (retest, dose inferred, filed as 5.0)
SMILES,growth inhibition (at 1.2 µM),growth inhibition (at 3.7 µM),growth inhibition [1],growth inhibition (at 11.0 µM),growth inhibition (at 33.0 µM),growth inhibition [2],growth inhibition (at 50.0 µM),growth inhibition (at 100.0 µM)
C=C[C@H]1CN2CC[C@H]1C[C@@H]2[C@@H](O)c1ccnc2ccccc12,2%,10%,2%,3%,2%,13%,-1.45%,-2%
COc1ccc(OC)c(/C=C/[N+](=O)[O-])c1,11%,21%,-83% and 19%,48%,86% (active),86% (active) and 95% (active),99.4% (active),99% (active)
CC1=C(CO)C2=C(C)C3(CC3)[C@@](C)(O)C(=O)C2=C1,1%,3%,–,13%,42%,–,14%,79% (active)
O=C(c1ccccc1)C1C(c2ccccc2[N+](=O)[O-])N1C1CCCCC1 (stereo not given),2%,3%,-2%,28%,71% (active),72% (active),96.9% (active),84% (active)
C/C(=N\N)C(CN1CCCCC1)C(c1ccccc1)c1c(O)c2ccccc2oc1=O (stereo not given),–,–,3%,–,–,3%,79.8% (active),–
[N-]=[N+]=NS(=O)(=O)c1cccc([N+](=O)[O-])c1,–,–,8%,–,–,100% (active),80.2% (active),–
C=CCN(CC=C)CC(C(C)=O)C(c1ccccc1)c1c(O)c2ccccc2oc1=O (stereo not given),–,–,32%,–,–,32%,85.3% (active),–
CCN(CC)C1CC(O[C@H]2C[C@](O)(C(=O)CO)Cc3c(O)c4c(c(O)c32)C(=O)c2c(OC)cccc2C4=O)OC(C)C1O (stereo not given in full),–,–,98% (active),–,–,98% (active),99.2% (active),–
N#CC(C#N)=Cc1ccc([N+](=O)[O-])s1,–,–,-83%,–,–,98% (active),99.6% (active),–
